Here are results for 17 molecules from ChEMBL document CHEMBL1961873, “Compounds: GSK PKIS; Assays: Nanosyn kinase panel” (2012).

Each structure is given as a SMILES string.

Assay [1] deals with Platelet-derived growth factor receptor beta (Homo sapiens) (UniProt P09619). The conditions noted are these: at 1 µM.
The target in assay [2] is Tyrosine-protein kinase FRK (Homo sapiens) (UniProt P42685). The conditions noted are these: at 0.1 µM.
Assay [3] has the same target. The conditions noted are these: at 1 µM.
For assay [4], the target named is Protein-tyrosine kinase 2-beta (Homo sapiens) (UniProt Q14289). The conditions noted are these: at 0.1 µM.
Chain of Protein-tyrosine kinase 2-beta (Homo sapiens) (Q14289 whole entry, looked up): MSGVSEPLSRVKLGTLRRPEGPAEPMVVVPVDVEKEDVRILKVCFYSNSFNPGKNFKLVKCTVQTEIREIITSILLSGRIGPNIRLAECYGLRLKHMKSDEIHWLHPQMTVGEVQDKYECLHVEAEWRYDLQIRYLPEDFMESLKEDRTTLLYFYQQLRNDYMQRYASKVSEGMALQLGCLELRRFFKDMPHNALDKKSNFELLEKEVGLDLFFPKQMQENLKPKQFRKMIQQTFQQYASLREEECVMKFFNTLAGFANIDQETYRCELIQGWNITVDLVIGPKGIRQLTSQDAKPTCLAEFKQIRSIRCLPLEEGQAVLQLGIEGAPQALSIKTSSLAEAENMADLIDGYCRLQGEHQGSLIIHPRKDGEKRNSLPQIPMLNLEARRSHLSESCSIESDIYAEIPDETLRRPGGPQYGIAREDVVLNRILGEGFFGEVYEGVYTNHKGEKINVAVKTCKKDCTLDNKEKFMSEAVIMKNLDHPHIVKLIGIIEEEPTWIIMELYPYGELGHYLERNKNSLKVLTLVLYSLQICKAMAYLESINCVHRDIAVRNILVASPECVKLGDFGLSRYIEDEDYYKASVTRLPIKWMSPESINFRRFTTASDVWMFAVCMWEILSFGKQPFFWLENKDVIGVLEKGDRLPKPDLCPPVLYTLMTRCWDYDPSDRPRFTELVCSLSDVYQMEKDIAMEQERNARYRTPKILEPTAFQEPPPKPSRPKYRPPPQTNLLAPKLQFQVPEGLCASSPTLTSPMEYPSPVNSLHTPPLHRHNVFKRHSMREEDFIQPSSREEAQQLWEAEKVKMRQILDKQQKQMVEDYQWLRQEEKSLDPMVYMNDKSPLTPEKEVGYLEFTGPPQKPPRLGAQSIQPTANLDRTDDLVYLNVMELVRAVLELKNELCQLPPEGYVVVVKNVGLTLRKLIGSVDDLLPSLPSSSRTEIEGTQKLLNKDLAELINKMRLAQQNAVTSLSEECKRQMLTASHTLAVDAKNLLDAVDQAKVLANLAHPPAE
Assay [5] shares this target. The conditions noted are these: at 1 µM.
Assay [6] addresses Proto-oncogene tyrosine-protein kinase receptor Ret (Homo sapiens) (UniProt P07949). The conditions noted are these: at 0.1 µM.
For assay [7] the target is unchanged. The conditions noted are these: at 1 µM.
Assay [8] deals with Proto-oncogene tyrosine-protein kinase receptor Ret (Homo sapiens), P07949 [V804L]. The conditions noted are these: at 0.1 µM.
Chain of Proto-oncogene tyrosine-protein kinase receptor Ret (Homo sapiens), P07949 [V804L] (P07949 whole entry V804L): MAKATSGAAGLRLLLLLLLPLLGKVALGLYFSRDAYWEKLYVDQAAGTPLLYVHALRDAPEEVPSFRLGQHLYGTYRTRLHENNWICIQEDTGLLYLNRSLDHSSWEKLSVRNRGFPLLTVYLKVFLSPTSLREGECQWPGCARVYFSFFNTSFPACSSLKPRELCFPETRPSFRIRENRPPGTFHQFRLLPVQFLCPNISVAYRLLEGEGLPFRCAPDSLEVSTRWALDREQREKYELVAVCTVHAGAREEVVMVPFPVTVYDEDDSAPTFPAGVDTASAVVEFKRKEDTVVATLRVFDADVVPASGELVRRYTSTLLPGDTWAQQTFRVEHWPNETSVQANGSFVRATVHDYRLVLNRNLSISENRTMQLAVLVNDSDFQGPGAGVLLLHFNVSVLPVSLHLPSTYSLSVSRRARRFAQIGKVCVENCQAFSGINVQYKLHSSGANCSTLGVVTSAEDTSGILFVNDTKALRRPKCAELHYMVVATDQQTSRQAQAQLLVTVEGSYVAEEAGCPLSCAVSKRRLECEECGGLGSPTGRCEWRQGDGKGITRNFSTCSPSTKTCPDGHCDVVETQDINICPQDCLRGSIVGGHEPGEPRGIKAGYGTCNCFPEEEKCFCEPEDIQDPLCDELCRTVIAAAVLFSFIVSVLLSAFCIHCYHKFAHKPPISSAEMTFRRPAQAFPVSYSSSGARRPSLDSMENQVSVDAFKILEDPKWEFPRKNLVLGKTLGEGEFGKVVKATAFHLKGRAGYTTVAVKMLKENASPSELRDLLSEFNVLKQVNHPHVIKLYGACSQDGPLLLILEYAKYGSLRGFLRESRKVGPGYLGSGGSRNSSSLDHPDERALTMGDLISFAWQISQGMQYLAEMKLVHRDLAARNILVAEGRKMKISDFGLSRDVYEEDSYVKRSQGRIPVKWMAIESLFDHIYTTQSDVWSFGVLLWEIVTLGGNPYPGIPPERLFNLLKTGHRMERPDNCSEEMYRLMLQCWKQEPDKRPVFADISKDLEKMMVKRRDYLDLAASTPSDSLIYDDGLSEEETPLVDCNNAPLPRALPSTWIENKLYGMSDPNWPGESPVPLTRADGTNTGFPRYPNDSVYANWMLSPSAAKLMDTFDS
Assay [9] shares this test system. The conditions noted are these: at 1 µM.
The subject of assay [10] is Proto-oncogene tyrosine-protein kinase receptor Ret (Homo sapiens), P07949 [Y791F]. The conditions noted are these: at 0.1 µM.

Chain of Proto-oncogene tyrosine-protein kinase receptor Ret (Homo sapiens), P07949 [Y791F] (P07949 whole entry Y791F): as the sequence (P07949 whole entry V804L) above, with Y791F, L804V counted along it
Chain of Platelet-derived growth factor receptor beta (Homo sapiens) (P09619 whole entry): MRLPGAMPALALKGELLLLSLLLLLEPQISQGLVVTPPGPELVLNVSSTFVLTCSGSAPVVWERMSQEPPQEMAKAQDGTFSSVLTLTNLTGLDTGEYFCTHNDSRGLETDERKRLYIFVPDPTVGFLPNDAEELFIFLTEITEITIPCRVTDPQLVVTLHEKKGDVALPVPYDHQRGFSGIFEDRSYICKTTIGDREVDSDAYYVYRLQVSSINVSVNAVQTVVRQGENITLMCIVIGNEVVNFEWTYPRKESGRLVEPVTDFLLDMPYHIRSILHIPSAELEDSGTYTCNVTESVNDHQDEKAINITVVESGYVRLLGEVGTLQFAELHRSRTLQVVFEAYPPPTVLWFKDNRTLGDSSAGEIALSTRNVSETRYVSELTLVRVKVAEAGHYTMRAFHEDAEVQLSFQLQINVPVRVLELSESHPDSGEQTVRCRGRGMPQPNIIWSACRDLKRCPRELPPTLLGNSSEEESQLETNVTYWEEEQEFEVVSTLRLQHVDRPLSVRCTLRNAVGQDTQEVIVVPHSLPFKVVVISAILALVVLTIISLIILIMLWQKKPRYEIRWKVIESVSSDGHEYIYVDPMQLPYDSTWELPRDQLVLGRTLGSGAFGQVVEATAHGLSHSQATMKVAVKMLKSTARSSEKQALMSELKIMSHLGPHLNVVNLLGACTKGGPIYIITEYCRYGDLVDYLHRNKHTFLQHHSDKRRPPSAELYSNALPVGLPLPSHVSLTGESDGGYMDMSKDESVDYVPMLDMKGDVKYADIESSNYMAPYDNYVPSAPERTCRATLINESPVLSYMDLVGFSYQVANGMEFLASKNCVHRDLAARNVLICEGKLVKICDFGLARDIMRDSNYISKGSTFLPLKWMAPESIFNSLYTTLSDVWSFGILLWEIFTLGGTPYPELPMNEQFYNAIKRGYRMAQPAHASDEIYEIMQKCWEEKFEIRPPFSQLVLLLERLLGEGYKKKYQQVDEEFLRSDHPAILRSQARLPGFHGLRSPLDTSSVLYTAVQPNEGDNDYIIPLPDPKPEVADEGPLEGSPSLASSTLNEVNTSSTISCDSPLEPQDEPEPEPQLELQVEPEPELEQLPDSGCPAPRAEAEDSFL
Chain of Tyrosine-protein kinase FRK (Homo sapiens) (P42685 whole entry): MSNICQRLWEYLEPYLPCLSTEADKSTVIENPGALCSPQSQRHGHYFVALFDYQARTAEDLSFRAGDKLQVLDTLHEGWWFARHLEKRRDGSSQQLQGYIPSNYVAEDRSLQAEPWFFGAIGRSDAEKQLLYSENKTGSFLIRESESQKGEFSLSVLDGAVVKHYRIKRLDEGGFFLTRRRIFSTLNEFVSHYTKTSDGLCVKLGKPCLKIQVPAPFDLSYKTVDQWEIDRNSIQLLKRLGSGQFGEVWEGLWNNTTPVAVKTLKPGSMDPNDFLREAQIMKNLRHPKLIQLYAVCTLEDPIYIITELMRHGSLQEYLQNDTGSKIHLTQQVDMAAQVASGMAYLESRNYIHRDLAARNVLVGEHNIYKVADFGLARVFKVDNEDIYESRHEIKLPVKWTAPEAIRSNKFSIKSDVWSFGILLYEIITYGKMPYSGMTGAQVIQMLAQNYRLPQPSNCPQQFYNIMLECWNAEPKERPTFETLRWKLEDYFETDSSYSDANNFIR
Chain of Proto-oncogene tyrosine-protein kinase receptor Ret (Homo sapiens) (P07949 whole entry): as the sequence (P07949 whole entry V804L) above, with L804V counted along it

Take `Cc1ccc(O)cc1Nc1ccnc2ccc(S(C)(=O)=O)cc12`: the inhibition (in general, the relative decrease from the control value, in per cent) was 84.2% in assay [1]; 89% in assay [2]; 95.7% in [3]; 15.7% in assay [4]; 41.3% in assay [5]; 81.8% in [6]. For the same molecule, the inhibition worked out at 88.4% in assay [7], 7.62% in assay [8], 26.6% in assay [9] and 81.3% in assay [10].
With `c1ccc(Nc2ncc(-c3ccccc3)o2)cc1`, the inhibition in [1] is 36%; in [2], 3.95%; in [3] it was 4.95%; in assay [4], 10.4%; in assay [5] it was 14.3%; in assay [6] it was 6.9%. The inhibition stood at 9.61% in [7], 2.13% in [8], 6.39% in assay [9] and 5.1% in [10].
With `O=C(Nc1ccc(Oc2ccc3[nH]c(NC(=O)c4ccco4)nc3c2)cc1)Nc1cc(C(F)(F)F)ccc1F`, the inhibition in assay [1] turned out to be 58.3%; in [2], 0.19%; in assay [3], 2.9%; in [4] it was 0.95%; in assay [5], 12.9%; in assay [6], 77.7%. For the same molecule, the inhibition in [7] is 84.2%; in assay [8] it was 45.6%; in assay [9], 75.7%; in assay [10], 50.9%.
In the case of `CCCN1CCCC(c2ccc(Nc3nc(Nc4cc(F)ccc4C(N)=O)c4cc[nH]c4n3)c(OC)c2)C1` (stereo not given), the inhibition in [1] came out at 32.2%; in assay [2], 7.2%; in assay [3] it was 20.5%; in assay [4], 96%; in assay [5], 97.7%; in assay [6], 8.63%. The inhibition in [7] worked out at 20.9%; in [8], 10.1%; in assay [9], 41.6%; in [10] it was 8.67%.
`COc1cc2ncnc(Nc3ccc4c(cnn4Cc4ccccc4)c3)c2cc1OC`: the inhibition in assay [1] came out at 6.26%; in assay [2] it was 1.94%; in assay [3], 6.16%; in [4], 6.05%; in assay [5], 9.57%; in assay [6] it was 8.77%. In addition, the inhibition in assay [7] amounted to 28.6%; in [8] it was 3.73%; in assay [9], 9.3%; in [10], 9.71%.
Take `CCS(=O)(=O)c1ccc(OC)c(Nc2ncc(-c3cccc(OC)c3)o2)c1`: the inhibition in [1] was determined as 74.8%; in assay [2], 4.05%; in assay [3], 26.9%; in [4], 6.52%; in assay [5], 10.9%; in assay [6], 21.9%. For the same molecule, the inhibition was found to be 68.5% in assay [7], 7.11% in [8], 44.1% in assay [9] and 22.6% in [10].
For `Cc1nc(-c2ccccc2)n2nc(NCCCN3CCOCC3)ncc12`, the inhibition in assay [1] turned out to be 5.95%; in assay [2], 3.57%; in assay [3], 2.61%; in assay [4] it was 1.99%; in [5], 10.1%; in assay [6], 0.76%. In addition, the inhibition came to 6.88% in assay [7], 2.64% in assay [8], 7.97% in [9] and 4.35% in assay [10].
Turning to `FC(F)(F)c1ccc(-c2nn3ncccc3c2-c2ccnc(Nc3ccc4c(c3)OCCO4)n2)cc1`, the inhibition in assay [1] was determined as 17.4%; in assay [2], 1.38%; in assay [3] it was 2.35%; in assay [4] it was 2.83%; in assay [5], 1.96%; in assay [6], 8.08%. The inhibition is 29.2% in [7], 9.12% in assay [8], 14.3% in assay [9] and 8.67% in assay [10].
`COc1cccc(-n2ncc3c(N/N=C/c4ccc(C)cc4)ncnc32)c1`: the inhibition in assay [1] worked out at 21.1%; in assay [2], 2.86%; in assay [3], 5.6%; in [4] it was 4.06%; in [5], 15.8%; in [6] it was 3%. Besides, the inhibition in [7] is 11.5%; in assay [8], 3.72%; in assay [9], 10.2%; in [10], 4.38%.
Turning to `CN(C)c1cc2c(Nc3ccc4c(cnn4Cc4ccccc4)c3)ncnc2cn1`, the inhibition in [1] came to 7.75%; in assay [2] it was 1.92%; in assay [3], 2.5%; in assay [4], 4.48%; in assay [5], 5.1%; in assay [6] it was 1.87%. Moreover, the inhibition in assay [7] came out at 13.6%; in assay [8], 3.56%; in [9] it was 0.35%; in assay [10], 5.78%.
In the case of `NS(=O)(=O)c1ccc(Nc2cc(-c3cccc(O)c3)n[nH]2)cc1`, the inhibition in assay [1] came to 26.1%; in assay [2], 0.88%; in assay [3], 2.04%; in [4] it was 10.7%; in assay [5] it was 12.3%; in assay [6] it was 6.46%. Also, the inhibition in assay [7] was 15.5%; in [8], 9.69%; in [9], 21.3%; in [10] it was 13.4%.
Take `COC(=O)c1cncc(/C=C/c2c(C)cc(O)cc2C)c1`: the inhibition in assay [1] came out at 36.7%; in assay [2], 2.26%; in assay [3] it was 6.54%; in [4] it was 9.3%; in assay [5], 10.1%; in assay [6], 2.45%. The inhibition was found to be 5.3% in [7], 2.74% in assay [8], 7.8% in assay [9] and 0.65% in [10].
For the molecule `COc1cc(/C=N/Nc2ncnc3c2cnn3C(C)C)ccc1O`, the inhibition stood at 45.1% in [1]; 2.61% in assay [2]; 1.87% in assay [3]; 8.31% in assay [4]; 21.9% in assay [5]; 61.1% in assay [6]. Moreover, the inhibition in assay [7] is 85.4%; in assay [8], 14.1%; in [9], 53.9%; in assay [10], 54%.
As to `Cc1ccc2c(-c3ccnc(Nc4ccc5c(c4)OCCO5)n3)c(-c3ccc(C(F)(F)F)cc3)nn2n1`, the inhibition in assay [1] was 4.63%; in assay [2], -1.35%; in [3], -0.65%; in [4], -0.75%; in [5], 2.42%; in assay [6], -1.02%. Further, the inhibition is 3.09% in assay [7], 0.74% in assay [8], 1.64% in assay [9] and 1.62% in [10].
As to `NC(=O)c1sc(-n2cnc3ccccc32)cc1OCc1ccccc1Br`, the inhibition was determined as 14.4% in assay [1]; 2.57% in [2]; 3.29% in assay [3]; 7.34% in [4]; 6.52% in [5]; 9.37% in [6]. Moreover, the inhibition came out at 12.7% in assay [7], 3.43% in assay [8], 5.79% in assay [9] and 5.9% in assay [10].
Turning to `CS(=O)(=O)CCNCc1nc(-c2ccc3ncnc(Nc4ccc(OCc5cccc(C(F)(F)F)c5)cc4)c3c2)cs1`, the inhibition in assay [1] was 10.1%; in assay [2], 1.71%; in assay [3], 0.38%; in assay [4], -1.25%; in assay [5] it was 2.41%; in assay [6] it was 5.26%. The inhibition in assay [7] turned out to be 4.11%; in assay [8], 2.89%; in [9] it was 5.13%; in [10] it was 7.97%.
With `CN(C)CCCn1c(-c2nonc2N)nc2cnccc21`, the inhibition in assay [1] is 11.6%; in [2], 2.2%; in [3], 1.55%; in assay [4], 9.44%; in [5] it was 4.55%; in assay [6] it was 7.25%. The inhibition in assay [7] turned out to be 8.04%; in assay [8], 1.93%; in [9] it was 2.02%; in assay [10] it was 2.47%.
